PubChem BioAssay (Tox21)
Records with an inconclusive call do not appear. Calls of active or inactive are those of the source. Calls come from the whole dose curve; as a rule, active = well fitted curve in the direction sought with a large enough effect in the repeat runs; inconclusive = weak or mixed curves; inactive = no such curve, though single readings can be large; an effect the other way counts as inactive or inconclusive.

Columns and labels:
[1] = A CellTox Green Cytotoxicity Assay to monitor cytotoxicity in HEK293 cells - 40 hour (AID 1224871); note: nearly all actives have a fitted effect of over 45% in size
Procedure, shortened: (§1)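 HEK293 cells, 600/well, were preincubated 5 hours and then exposed to compounds at 37 C for up to 40 hours. A cell-impermeant cyanine dye staining dead-cell DNA was read by fluorescence at 0, 8, 16, 24, 32 and 40 h time points.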

[2] = qHTS RealTime-Glo MT Cell Viability Assay in HEK293 cells - 16 hour (AID 1224872); note: nearly all actives have a fitted effect of over 50% in size; note: potency is the fitted concentration of half-maximal effect; for activity change, negative = cytotoxicity: top concentration of the series differs between compounds
Procedure, shortened: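 Tox21 10K qHTS, HEK293, 600 cells/well, RealTime-Glo reagent co-dispensed with cells; 5 h preincubation, compound by pintool, 37 C, luminescence at 0–40 h.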

[3] = qHTS RealTime-Glo MT Cell Viability Assay in HepG2 cells - 8 hour (AID 1224873); note: nearly all actives have a fitted effect of over 55% in size
Procedure, shortened: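 HepG2 cells mixed with RealTime-Glo MT reagents (NanoLuc plus cell-permeant prosubstrate) were seeded at 600 cells/well, incubated 5 h at 37 C/5% CO2, then pinned with compounds in DMSO; nonlytic luminescence tracked viability during 40 h treatment.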

[4] = qHTS RealTime-Glo MT Cell Viability Assay in HEK293 cells - 40 hour (AID 1224874); details: RealTime-Glo luminescence; max response: active compounds read low; note: nearly all actives have a fitted effect of over 50% in size; note: potency is the fitted concentration of half-maximal effect
Procedure, shortened: (§2)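 600 cells/well were plated with the nonlytic NanoLuc/prosubstrate reagent, pre-incubated 5 h, then given 23 nL of compound in DMSO. Incubation at 37 C for 40 h, with luminescence from viable-cell-reduced substrate read repeatedly from 0 h.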

[5] = A CellTox Green Cytotoxicity Assay to monitor cytotoxicity in HEK293 cells - 24 hour (AID 1224875); note: series mostly up to about 77 µM; nearly all actives have a fitted effect of over 45% in size
Procedure, shortened: as §1

[6] = A CellTox Green Cytotoxicity Assay to monitor cytotoxicity in HepG2 cells - 16 hour (AID 1224876); note: nearly all actives have a fitted effect of over 45% in size
Procedure, shortened: (§3)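 HepG2 cells, 600/well, preincubated 5 h with CellTox Green dye, then exposed to Tox21 compounds in DMSO at 37 C for up to 40 h. Dead-cell DNA fluorescence read at the indicated time point.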

[7] = qHTS RealTime-Glo MT Cell Viability Assay in HepG2 cells - 32 hour (AID 1224877); note: nearly all actives have a fitted effect of over 55% in size
Procedure, shortened: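 Cells + NanoLuc/prosubstrate dispensed (600 cells/well) → 5 h at 37 C/5% CO2 → compounds in DMSO transferred → 40 h incubation at 37 C, luminescence read at 0, 8, 16, 24, 32, 40 h.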

[8] = A CellTox Green Cytotoxicity Assay to monitor cytotoxicity in HepG2 cells - 40 hour (AID 1224879); note: nearly all actives have a fitted effect of over 40% in size
Procedure, shortened: as §3

[9] = qHTS RealTime-Glo MT Cell Viability Assay in HEK293 cells - 0 hour (AID 1224880); note: top concentration of the series differs between compounds; nearly all actives have a fitted effect of over 45% in size
Procedure, shortened: as §2

[10] = A CellTox Green Cytotoxicity Assay to monitor cytotoxicity in HepG2 cells - 24 hour (AID 1224878); note: nearly all actives have a fitted effect of over 45% in size
Procedure, shortened: as §3
% is set by controls: 0 for no effect and ±100 for the full control effect.

CCCCCCCCCCOS(=O)(=O)O
inactive: Potency [1] | Potency [2] | Potency [3] | max response [4] -3.11% | Potency [5] | Potency [6] | Potency [7] | Potency [8] | Potency [9]

ON(Cc1ccccc1)Cc1ccccc1
inactive: Potency [1] | Potency [2] | Potency [3] | max response [4] 4.01% | Potency [5] | Potency [6] | Potency [7] | Potency [8] | Potency [9]

CC(=O)Oc1ccc(C(=C2CCCCC2)c2ccc(OC(C)=O)cc2)cc1
inactive: Potency [1] | Potency [2] | Potency [3] | max response [4] 4.82% | Potency [5] | Potency [6] | Potency [7] | Potency [8] | Potency [9]

C=CC(=C)CCCC(C)(C)OC(C)=O
inactive: Potency [1] | Potency [2] | Potency [3] | max response [4] -7.82% | Potency [5] | Potency [7] | Potency [8] | Potency [9]

CCC(C(=O)OCCN(CC)CC)c1ccccc1 (stereo not drawn)
inactive: Potency [1] | Potency [2] | Potency [3] | max response [4] 8.92% | Potency [5] | Potency [6] | Potency [7] | Potency [10] | Potency [9]

CCOC(=O)c1ccccc1C
inactive: Potency [1] | Potency [2] | Potency [3] | max response [4] -14.1% | Potency [5] | Potency [7] | Potency [10] | Potency [9]

CCCCCCCCCCCCCCCCBr
inactive: cytotoxicity increase [1] -0.351% [at 15.8 µM] | activity change, negative = cytotoxicity [2] 6.53% [at 15.8 µM] | viability change, negative = cytotoxic [3] 2.68% [at 15.8 µM] | max response [4] 4.08% | activity change [5] 2.71% [at 15.8 µM, active compounds read high] | activity change, negative = cytotoxic [7] 2.91% [at 15.8 µM] | cytotoxicity increase [8] -7.84% [at 15.8 µM] | activity change, negative = cytotoxicity [9] 6.45% [at 15.8 µM]

O=C(O)C(Cc1cc(I)c(O)c(I)c1)c1ccccc1 (stereo not drawn)
inactive: Potency [1] | Potency [2] | Potency [3] | max response [4] 0.775% | Potency [5] | Potency [7] | Potency [10] | Potency [8] | Potency [9]

CN(C(=O)C(Cl)Cl)c1ccc(OC(=O)c2ccco2)cc1
inactive: Potency [1] | Potency [2] | Potency [3] | max response [4] -3.14% | Potency [5] | Potency [7] | Potency [10] | Potency [8] | Potency [9]

CCCCCCOC(=O)C(C)C
inactive: Potency [1] | Potency [2] | Potency [3] | max response [4] 6.06% | Potency [5] | Potency [7] | Potency [8] | Potency [9]

CC(CCc1ccc2c(c1)OCO2)NN (stereo not drawn)
inactive: Potency [1] | Potency [2] | Potency [3] | max response [4] 6.86% | Potency [5] | Potency [6] | Potency [7] | Potency [8] | Potency [9]

CCCC(=O)O[C@]1(C(=O)COC(=O)CC)CC[C@H]2[C@@H]3CCC4=CC(=O)CC[C@]4(C)[C@H]3[C@@H](O)C[C@@]21C
inactive: cytotoxicity increase [1] -16.6% [at 15.8 µM] | activity change, negative = cytotoxicity [2] 5.42% [at 15.8 µM] | viability change, negative = cytotoxic [3] 4.81% [at 15.8 µM] | max response [4] 4.99% | activity change [5] -15.7% [at 15.8 µM, active compounds read high] | activity change, negative = cytotoxic [7] 2.32% [at 15.8 µM] | cytotoxicity [10] -8.51% [at 15.8 µM] | activity change, negative = cytotoxicity [9] 0.536% [at 15.8 µM]

CCC(=O)Oc1ccc(/C(CC)=C(\CC)c2ccc(OC(=O)CC)cc2)cc1
active: Potency [2] 24.5 µM | Potency [4] 17.4 µM
inactive: Potency [1] | Potency [3] | Potency [5] | Potency [6] | Potency [7] | Potency [10] | Potency [9]

C/C(=N/NC(=O)c1ccncc1)C(=O)O
inactive: Potency [1] | Potency [2] | Potency [3] | max response [4] 0.452% | Potency [5] | Potency [7] | Potency [10] | Potency [8] | Potency [9]

CC1CC(O)CC(C)(C)C1 (stereo not drawn)
inactive: Potency [1] | Potency [2] | Potency [3] | max response [4] -3.83% | Potency [5] | Potency [6] | Potency [7] | Potency [8] | Potency [9]

O=C(O)c1snc(Cl)c1Cl
inactive: Potency [1] | Potency [2] | Potency [3] | max response [4] 13.2% | Potency [5] | Potency [7] | Potency [10] | Potency [9]

CCCCCCCCSCCO
inactive: Potency [1] | Potency [2] | Potency [3] | max response [4] 0.336% | Potency [5] | Potency [6] | Potency [7] | Potency [9]

CC1(C)O[C@@H]2C[C@H]3[C@@H]4CCC5=CC(=O)C=C[C@]5(C)[C@H]4[C@@H](O)C[C@]3(C)[C@]2(C(=O)CO)O1
inactive: Potency [1] | Potency [2] | Potency [3] | max response [4] -1.67% | Potency [5] | Potency [7] | Potency [10] | Potency [9]

C=CC(C)(C)CC(=O)OC
inactive: Potency [1] | Potency [3] | Potency [5] | Potency [7] | Potency [8] | Potency [9]
active: Potency [2] 1.38 µM | Potency [4] 1.55 µM

CC(C)CCCC(=O)O
inactive: Potency [1] | Potency [2] | Potency [3] | max response [4] -12.3% | Potency [5] | Potency [7] | Potency [10] | Potency [8] | Potency [9]

CCCCN(CCCC)CCCOC(=O)c1ccc(N)cc1
inactive: Potency [1] | Potency [2] | Potency [3] | max response [4] -19.3% | Potency [5] | Potency [7] | Potency [10] | Potency [8] | Potency [9]

O=C(C(=O)c1ccccc1)c1ccccc1
inactive: Potency [1] | Potency [2] | Potency [3] | max response [4] 3.7% | Potency [5] | Potency [7] | Potency [10] | Potency [8] | Potency [9]

CCCCC(CC)COC(=O)COc1ccc(Cl)cc1C (stereo not drawn)
inactive: Potency [1] | Potency [2] | Potency [3] | max response [4] 14.7% | Potency [5] | Potency [6] | Potency [7] | Potency [10] | Potency [9]
